# PubChem BioAssay AID1159580 (chemical genetic matrix, 2015)
# Out of some 5,500 compounds screened, about 2,000 (36%) were called active. About 18% were inconclusive and are not listed. This is one part of the list. Values without a mark were called inactive. Cut-off read from the data, not from the text of the source: active = normalized growth mostly below about 0.91 (no sharp cut-off); inconclusive = no clear call, values can overlap the other calls; inactive = mostly above about 0.92.
# Assay: chemical genetic growth profiling, strain panel (AID 1159580);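 note: tested at 20 µM; growth read once vehicle control cultures reached saturation at 30 °C; 1 = growth at the plate median or of vehicle wells; lower values mean less growth of the strain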
# Details: S. cerevisiae deletion strains, growth OD
# [1] = locus YAL040C, strain CLN3, hits give low values
# [2] = locus YCL061C, strain MRC1 (second series), hits give low values
# [3] = locus YDR363W, strain ESC2, hits give low values
# [4] = locus YER002W, strain NOP16, hits give low values
# [5] = locus YNL175C, strain NOP13, hits give low values
# [6] = locus YNL197C, strain WHI3, hits give low values
# [7] = locus YNL224C, strain SQS1, hits give low values
# [8] = locus YOR083W, strain WHI5 (second series), hits give low values
smiles,measurement,setting,value
CC(C)C[C@H](N)CSSC[C@@H](N)CC(C)C,normalized growth,[1],0.965
same,normalized growth,[2],1.01
same,normalized growth,[3],1
same,normalized growth,[4],1.02
same,normalized growth,"locus YJR075W, strain HOC1, hits give low values",1
same,normalized growth,"locus YMR307W, strain GAS1, hits give low values",1.01
same,normalized growth,"locus YNL128W, strain TEP1, hits give low values",1.01
same,normalized growth,[5],1.01
same,normalized growth,[6],1.01
same,normalized growth,[7],1
same,normalized growth,[8],1.03
same,normalized growth,"locus YPL241C, strain CIN2, hits give low values",1.01
c1ccc(-c2ccccn2)nc1,normalized growth,[1],0.974
same,normalized growth,[2],0.975
same,normalized growth,[3],1.02
same,normalized growth,[4],0.966
same,normalized growth,"locus YGR078C, strain PAC10, hits give low values",0.977
same,normalized growth,"locus YMR263W, strain SAP30, hits give low values",1
same,normalized growth,"locus YNL153C, strain GIM3, hits give low values",0.942
same,normalized growth,[5],0.987
same,normalized growth,[6],0.95
same,normalized growth,[7],0.991
same,normalized growth,"locus YNL322C, strain KRE1, hits give low values",1.03
same,normalized growth,[8],0.972
c1ccc(-c2nnc(-c3ccccn3)nc2-c2ccccc2)cc1,normalized growth,"locus YAR019C, strain CDC15, hits give low values",0.857 (active)
same,normalized growth,"locus YBL105C, strain PKC1, hits give low values",0.945
same,normalized growth,"locus YBR135W, strain CKS1, hits give low values",0.937
same,normalized growth,"locus YBR136W, strain MEC1, hits give low values",0.904
same,normalized growth,"locus YBR160W, strain CDC28, hits give low values",0.944
same,normalized growth,"locus YDL017W, strain CDC7, hits give low values",0.946
same,normalized growth,"locus YDL028C, strain MPS1, hits give low values",0.896
same,normalized growth,"locus YDL101C, strain DUN1, hits give low values",0.957
same,normalized growth,"locus YDL108W, strain KIN28, hits give low values",0.917
same,normalized growth,"locus YDL132W, strain cdc53, hits give low values",0.856 (active)
same,normalized growth,"locus YDL214C, strain PRR2, hits give low values",0.814
same,normalized growth,"locus YDR052C, strain DBF4, hits give low values",0.908 (active)
same,normalized growth,"locus YDR054C, strain cdc34, hits give low values",0.845 (active)
same,normalized growth,"locus YDR226W, strain ADK1, hits give low values",0.924
same,normalized growth,"locus YDR477W, strain SNF1, hits give low values",0.748
same,normalized growth,"locus YER123W, strain YCK3, hits give low values",0.704
same,normalized growth,"locus YER133W, strain GLC7, hits give low values",0.783
same,normalized growth,"locus YFL009W, strain cdc4, hits give low values",0.812 (active)
same,normalized growth,"locus YFL029C, strain CAK1, hits give low values",0.806 (active)
same,normalized growth,"locus YFR003C, strain YPI1, hits give low values",0.943
same,normalized growth,"locus YFR019W, strain FAB1, hits give low values",0.796
same,normalized growth,"locus YFR028C, strain CDC14, hits give low values",0.871 (active)
same,normalized growth,"locus YGR040W, strain KSS1, hits give low values",0.748
same,normalized growth,"locus YGR052W, strain FMP48, hits give low values",0.641
same,normalized growth,"locus YGR092W, strain DBF2, hits give low values",0.473 (active)
same,normalized growth,"locus YHR030C, strain SLT2, hits give low values",0.531 (active)
same,normalized growth,"locus YHR079C, strain IRE1, hits give low values",0.487 (active)
same,normalized growth,"locus YHR082C, strain KSP1, hits give low values",0.655
same,normalized growth,"locus YHR205W, strain SCH9, hits give low values",0.689
same,normalized growth,"locus YIL147C, strain SLN1, hits give low values",0.893
same,normalized growth,"locus YJL095W, strain BCK1, hits give low values",0.47 (active)
same,normalized growth,"locus YJL128C, strain PBS2, hits give low values",0.871
same,normalized growth,"locus YJL157C, strain FAR1, hits give low values",0.74
same,normalized growth,"locus YJR016C, strain ILV3, hits give low values",0.83 (active)
same,normalized growth,"locus YJR066W, strain TOR1 (second series), hits give low values",0.663
same,normalized growth,"locus YJR066W, strain TOR1, hits give low values",0.565
same,normalized growth,"locus YKL048C, strain ELM1, hits give low values",0.683 (active)
same,normalized growth,"locus YKL067W, strain YNK1, hits give low values",0.792
same,normalized growth,"locus YKL101W, strain HSL1, hits give low values",0.716 (active)
same,normalized growth,"locus YKL193C, strain SDS22, hits give low values",0.867 (active)
same,normalized growth,"locus YKL203C, strain TOR2, hits give low values",0.652 (active)
same,normalized growth,"locus YLR113W, strain HOG1, hits give low values",0.581 (active)
same,normalized growth,"locus YLR133W, strain CKI1, hits give low values",0.676 (active)
same,normalized growth,"locus YLR403W, strain SFP1, hits give low values",0.631 (active)
same,normalized growth,"locus YML070W, strain DAK1, hits give low values",0.78
same,normalized growth,"locus YMR001C, strain CDC5, hits give low values",0.903
same,normalized growth,"locus YMR205C, strain PFK2 (second series), hits give low values",0.734 (active)
same,normalized growth,"locus YMR277W, strain FCP1, hits give low values",0.871 (active)
same,normalized growth,"locus YNL006W, strain LST8, hits give low values",0.932
same,normalized growth,"locus YNL020C, strain ARK1, hits give low values",0.746
same,normalized growth,"locus YNL161W, strain CBK1, hits give low values",0.938
same,normalized growth,"locus YNL183C, strain NPR1, hits give low values",0.655
same,normalized growth,"locus YNL207W, strain RIO2, hits give low values",0.813 (active)
same,normalized growth,"locus YNL222W, strain SSU72, hits give low values",0.914
same,normalized growth,"locus YNL307C, strain MCK1 (second series), hits give low values",0.623 (active)
same,normalized growth,"locus YOL078W, strain AVO1, hits give low values",0.859 (active)
same,normalized growth,"locus YOL136C, strain PFK27, hits give low values",0.861
same,normalized growth,"locus YOR061W, strain CKA2, hits give low values",0.662 (active)
same,normalized growth,"locus YOR119C, strain RIO1, hits give low values",0.57 (active)
same,normalized growth,"locus YOR231W, strain MKK1, hits give low values",0.631
same,normalized growth,"locus YOR329C, strain SCD5, hits give low values",0.921
same,normalized growth,"locus YPL031C, strain PHO85, hits give low values",0.774
same,normalized growth,"locus YPL153C, strain RAD53, hits give low values",0.695
same,normalized growth,"locus YPL204W, strain HRR25, hits give low values",0.661 (active)
same,normalized growth,"locus YPL209C, strain IPL1, hits give low values",0.931
same,normalized growth,"locus YPL256C, strain CLN2, hits give low values",0.545 (active)
same,normalized growth,"locus YPR025C, strain CCL1, hits give low values",0.927
same,normalized growth,"locus YPR106W, strain ISR1, hits give low values",0.919
same,normalized growth,"locus YPR111W, strain DBF20, hits give low values",0.885
same,normalized growth,"strain NNK1, hits give low values",0.814 (active)
same,normalized growth,"strain TSCII, hits give low values",0.842 (active)
